Screens deposited in PubChem BioAssay by The Scripps Research Institute Molecular Screening Center.
KLK7 zymogen act = proKLK7 (human) activation, primary screen; purified proKLK7, EDANS-DABCYL substrate fluorescence; 100% is mature enzyme control, 0% vehicle; 370,000 tested, 0.9% active; P49862; activation, % at 7 µM;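 active means activation above the mean of all tested compounds plus 3 SD, computed per campaign excluding outliers beyond control limits, cut at about 13% in these data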
ADAM17 inh = ADAM17 inhibition, QFRET primary screen; P78536; recombinant ADAM17, EDANS/DABCYL FRET peptide cleavage; inhibition, % at 6.95 µM; 370,000 tested, 0.83% active;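 active means inhibition above the mean of compounds lying between control limits plus 3 SD, set per campaign, cut at about 8.5% in these data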
ADAM10 inh = ADAM10 inhibition, QFRET primary screen; AID 720582; recombinant ADAM10, EDANS/DABCYL FRET peptide cleavage, 3 h; inhibition, % at 7 µM; 370,000 tested, 0.62% active; O14672;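 active means inhibition above a per-campaign cutoff equal to the mean of compounds falling between control-based bounds plus 3 SD, cut at about 20% in these data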
PLCb3 inh = inhibitors of human phospholipase C beta3. Q01970. Purified PLC-beta3, fluorogenic substrate, fluorescence. inhibition, % at 12.2 µM. 370,000 tested, 0.18% active; in the data active means inhibition above about 11%
Target sequence (Q01970 whole entry, looked up): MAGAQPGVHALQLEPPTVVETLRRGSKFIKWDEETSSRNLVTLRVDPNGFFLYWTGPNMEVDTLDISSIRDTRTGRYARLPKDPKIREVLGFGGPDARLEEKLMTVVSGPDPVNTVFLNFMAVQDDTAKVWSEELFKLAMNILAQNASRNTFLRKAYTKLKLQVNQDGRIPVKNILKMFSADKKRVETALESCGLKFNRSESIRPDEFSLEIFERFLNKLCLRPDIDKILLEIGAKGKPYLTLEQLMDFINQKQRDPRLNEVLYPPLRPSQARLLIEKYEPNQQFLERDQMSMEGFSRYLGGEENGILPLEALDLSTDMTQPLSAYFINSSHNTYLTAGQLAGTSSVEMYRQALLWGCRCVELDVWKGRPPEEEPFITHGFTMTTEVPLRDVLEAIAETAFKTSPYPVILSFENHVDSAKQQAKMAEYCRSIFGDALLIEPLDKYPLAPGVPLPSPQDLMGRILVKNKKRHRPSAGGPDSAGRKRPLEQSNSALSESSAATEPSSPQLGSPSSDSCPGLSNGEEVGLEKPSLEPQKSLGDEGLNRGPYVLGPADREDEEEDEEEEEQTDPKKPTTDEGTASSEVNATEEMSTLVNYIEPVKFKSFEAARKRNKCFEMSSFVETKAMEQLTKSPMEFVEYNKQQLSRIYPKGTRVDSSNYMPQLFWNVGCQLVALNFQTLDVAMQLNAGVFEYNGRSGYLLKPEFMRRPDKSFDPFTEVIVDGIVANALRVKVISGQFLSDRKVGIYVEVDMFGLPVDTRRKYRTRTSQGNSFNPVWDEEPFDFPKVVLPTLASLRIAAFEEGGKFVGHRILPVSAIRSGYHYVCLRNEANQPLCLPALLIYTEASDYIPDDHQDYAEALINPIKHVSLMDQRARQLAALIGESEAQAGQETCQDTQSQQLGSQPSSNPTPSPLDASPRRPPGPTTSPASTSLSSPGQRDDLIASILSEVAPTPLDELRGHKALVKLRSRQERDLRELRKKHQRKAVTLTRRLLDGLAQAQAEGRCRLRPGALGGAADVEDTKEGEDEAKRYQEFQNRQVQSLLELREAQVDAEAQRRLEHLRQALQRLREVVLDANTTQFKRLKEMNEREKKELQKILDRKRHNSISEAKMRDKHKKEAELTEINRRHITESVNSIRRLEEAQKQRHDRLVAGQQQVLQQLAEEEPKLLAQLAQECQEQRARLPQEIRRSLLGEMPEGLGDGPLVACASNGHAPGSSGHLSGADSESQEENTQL
PLC-gamma1 inh = blocks human PLC-gamma1 enzyme activity | 370,000 tested, 0.84% active | purified PLC-gamma1, fluorogenic substrate, fluorescence | inhibition, % at 12.2 µM; in the data active means inhibition above about 9.5%
proKLK7 act conf = confirmation of human kallikrein-7 zymogen activators; shares compounds with KLK7 zymogen act; 3,200 tested, 68% active; purified proKLK7, EDANS-DABCYL substrate fluorescence; scaled: vehicle 0, mature enzyme 100; activation, % at 7 µM;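 active means activation, as change over the incubation, above the mean of all tested compounds plus 3 SD, cut at about 13% in these data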
EDANS interfere = fluorescence interference counter-screen for KLK7 activators; shares compounds with KLK7 zymogen act; 3,200 tested, 80% active; activation, % at 7 µM; EDANS-DABCYL substrate fluorescence interference, no enzyme, 4 h; solvent 0%, active enzyme control 100%;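 active means activation above the all-compound mean plus 3 SD, ignoring values outside control-based bounds, cut at about 4.8% in these data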;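 further: value is the 4 h activation minus the activation read at time zero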
Numbers stand for hits; – = inactive; · = not tested or not shown. The list is not random: actives were taken first. Their share in the collection is about 2.9%.

SMILES | KLK7 zymogen act | ADAM17 inh | ADAM10 inh | PLCb3 inh | PLC-gamma1 inh | proKLK7 act conf | EDANS interfere
Cc1ccc2nc(-c3ccccn3)c(N)n2c1 | – | – | – | – | – | · | ·
CCCn1c(N)c(N(CCOC)C(=O)COC(=O)c2ccccc2NCCO)c(=O)[nH]c1=O | 24 | – | – | – | – | 29 | 29
CC[C@@]1(O)C(=O)OCc2c1cc1n(c2=O)Cc2cc3c(N)cccc3nc2-1 | 26.8 | – | – | – | – | 78.2 | 90.0
COc1cccc2[nH]c3c(N4CCC5(CC4)OCCO5)ncnc3c12 | 38.9 | – | – | – | – | 37.8 | 45.3
C=CCC[C@H](Cc1ccc(F)cc1)C(=O)OC[C@@H](C)NC(=O)[C@H](CC=C)CC(=O)N(CCO)Cc1ccccc1 | – | – | – | – | – | · | ·
CCc1nc2ccc(C(=O)Nc3cc(-c4ccccc4)ccc3OC)cn2c1N(C)Cc1ccc(OC)cc1 | – | – | – | – | – | · | ·
CCOC(=O)c1cc2nc(-c3ccco3)cc(C(F)(F)F)n2n1 | 19 | – | – | – | – | – | –
Cc1cc(=O)oc2c(CN3CCCC3)c(O)ccc12 | 44.9 | – | – | – | – | 76.4 | 75.3
COC(=O)C1=CN(CC2CCCO2)C=C(C(=O)OC)C1c1cc(OC)c(OC)c(OC)c1 (stereo not drawn) | 16 | – | – | – | – | – | –
O=c1oc2c(CN3CCN(CCO)CC3)c(O)ccc2cc1-c1ccccn1 | 60.3 | – | – | – | – | 69.8 | 81.9
COc1cc2c(cc1OC)C(C(N)=O)NCC2 (stereo not drawn) | 54 | – | – | – | – | – | –
Cn1c(=O)c2c(C(=O)O)cc(-c3ccccc3)nc2n(Cc2ccccc2)c1=O | 37.5 | – | – | – | – | 58.8 | 65.3
N#C/C(=N/Nc1ccc([N+](=O)[O-])cc1)C(=N)N1CCCCC1 | – | – | – | – | – | · | ·
CCCCNC[C@@]12CO[C@H](c3ccc(Cl)cc3)N1[C@@H](c1ccc(Cl)cc1)SC2 | – | – | – | – | – | · | ·
CS(=O)(=O)c1cccc(C(=O)Nc2ccc(-c3nc4ccccc4[nH]3)cc2)c1 | 83.7 | – | – | – | – | 55.2 | 63.1
CCOC(=O)C1CCN(C(=O)C(Cc2ccc3c(c2)OCO3)NC(C)=O)CC1 (stereo not drawn) | – | – | – | – | – | · | ·
CCOC(=O)[C@]12CCCC=C1N(Cc1cccc3ccccc13)C(=O)[C@H](CC(=O)N1CCN(C(=O)c3ccco3)CC1)C2 | – | – | – | – | – | · | ·
CCN(CC)S(=O)(=O)c1cccc2cc(C(=O)O)c(O)cc12 | 22.4 | – | – | – | – | 73.6 | 73.0
O=S(=O)(NCC1CCCO1)c1ccccc1F (stereo not drawn) | – | – | – | – | – | · | ·
COc1cc2c(cc1OC)-c1cc(OCc3cccnc3)nc(=O)n1CC2 | 61.0 | – | – | – | – | 63.0 | 65.3
CC(C)Oc1cc(NC(=O)CS(=O)CC(=O)N(C)C)c(Cl)cc1Cl (stereo not drawn) | – | – | – | – | – | · | ·
COc1ccccc1-c1coc2c(CN3CCOCC3)c(O)ccc2c1=O | 159 | – | – | – | – | 66 | 58
OC[C@@H]1CN(Cc2ccncc2)C[C@H](n2cnc3c(NCc4ccncc4)ncnc32)O1 | – | – | – | – | – | · | ·
CCOC(=O)N1CCN(S(=O)(=O)c2ccc(C(=O)Nc3sc4c(c3C#N)CCC4)cc2)CC1 | – | – | – | – | – | · | ·
CCC(=O)Nc1cccc(-c2cn3ccsc3n2)c1 | – | – | – | – | – | · | ·
SMILES | KLK7 zymogen act | ADAM17 inh | ADAM10 inh | PLCb3 inh | PLC-gamma1 inh | proKLK7 act conf | EDANS interfere
CN1CCN(Cc2c(O)ccc3c(-c4ccccc4)cc(=O)oc23)CC1 | 17.0 | – | – | – | – | – | –
COc1ccccc1Oc1coc2c(CN3CCOCC3)c(O)ccc2c1=O | 193.3 | – | – | – | – | 67.7 | 79.5
CC(C)(C)CC(=O)Nc1cccc(-c2cn3cccnc3n2)c1 | 25 | – | – | – | – | 16 | 19
COc1ccc(-c2csc(NC(=O)c3ccc(S(=O)(=O)N4CCc5ccccc5C4)cc3)n2)c(OC)c1 | 54.8 | – | – | – | – | 58.7 | 78.9
CC1(C)CC(=O)c2c(nc(SCC(=O)Nc3nsc(-c4ccccc4)n3)c(C#N)c2-c2ccccc2)C1 | – | – | – | – | – | · | ·
CCOCCCNc1nc(C)nc2c1nnn2Cc1c(F)cccc1Cl | – | – | – | – | – | · | ·
CNC(=O)C1=C(C)n2c(nc3ccccc32)NC1c1ccc(OC)cc1 (stereo not drawn) | – | – | – | – | – | · | ·
C=CCc1c(C)[nH]c2c(OC)cccc2c1=S | 29 | – | – | – | – | 13 | 18
CCCc1cc(NCCCCO)n2c(nc3ccccc32)c1C#N | 25 | – | – | – | – | – | –
Cc1ccc(-c2nc3cc(N)ccc3o2)cc1Br | – | – | – | – | – | · | ·
COc1ccccc1CN(C)CC(=O)Nc1cccc(S(=O)(=O)N2CCCCC2)c1 | – | – | – | – | – | · | ·
Cc1c(O)ccc2c(CN3CCOCC3)cc(=O)oc12 | 41.2 | – | – | – | – | 65.1 | 67.2
CCCCNC(=O)C[C@H]1C[C@@]2(C(=O)OC)C(=C[C@H](C3CCCC3)O[C@@H]2C)N(CCc2ccc(OC)c(OC)c2)C1=O | – | – | – | – | – | · | ·
COc1ccc(S(=O)(=O)Nc2cc(C(C)C)c(O)cc2C)cc1 | – | – | – | – | – | · | ·
COc1ccc(COc2cc(-c3cccc(OC)c3)nc3ccc(NC(C)=O)cc23)cc1 | 17.9 | – | – | – | – | – | –
CN(Cc1ccccc1Cl)C(=O)CN1C(=O)C2(OCCCO2)c2ccccc21 | – | – | – | – | – | · | ·
CC1(C(=O)NS(=O)(=O)C2CC2)CCCN(C(=O)c2c(F)cccc2F)C1 (stereo not drawn) | – | – | – | – | – | · | ·
CCCCN(C)Cc1c(O)ccc2c(=O)c(-c3ccccc3OC)coc12 | 56 | – | – | – | – | 66 | 74
CN(C)Cc1c(O)ccc2cc(-c3nc4ccccc4n3C)c(=O)oc12 | 78 | – | – | – | – | 67 | 77
COc1cc(C)c(C2NC(=O)c3ccccc3N2)cc1C (stereo not drawn) | – | – | – | – | – | · | ·
CCCCn1c(N)c(N(CC(C)C)C(=O)COC(=O)c2ccccc2NCCO)c(=O)[nH]c1=O | 22 | – | – | – | – | 21 | 27
